A selection: hits, their analogues and other compounds. The true share with any hit is near 3.2%.
CHT allo act = allosterically activates the human high affinity choline transporter. hit rate 0.49% among 310,000. B-score at 10 µM. CHT-expressing cells, membrane potential dye, choline EC20; stronger effect = higher value; LV-AA mutant CHT in HEK293 cells. Q9GZV3;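 active = initial fluorescence not abnormally high and integrated response B-score, plate-corrected, over 3 SD above library mean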
Kir21 inh = inhibitors of mouse Kir2.1 inward-rectifier potassium channel. hit rate 0.85% among 310,000. P35561. HEK293-Kir2.1, FluxOR thallium flux fluorescence; stronger effect = lower value. B-score at 10 µM. AID 1672;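 active = fluorescence ratio B-score at or below minus 3 SD of library scores, with starting-brightness B-score within 2 SD, cut at about -4.2 in these data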;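 note: channel flux triggered by added potassium and thallium sulfate stimulus; B-score of peak minus minimum fluorescence over baseline after thallium stimulus; more negative B-score means stronger Kir2.1 block with less thallium influx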
Rce1 inh = yeast Ras-converting enzyme inhibition | Q03530 | yeast membranes, quenched prenylated peptide cleavage fluorescence | calls only | hit rate 0.27% among 290,000 | AID 2563;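 active = fall in fluorescence gain of 50% or more versus controls, with final raw signal at or below 3038400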;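 note: plate controls were neutral control wells for no effect and wells lacking membranes for full effect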
TMEM16A act = activates or potentiates the mouse TMEM16A chloride channel; AID 623877; Q8BHY3; hit rate 0.3% among 340,000; HEK293 TMEM16A/YFP-H148Q/I152L, iodide quench fluorescence; stronger effect = lower value; B-score at 10 µM;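 active = fluorescence-ratio B-score plate-corrected deviation score at least 3 library SD below zero, with starting fluorescence score within 5 deviations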;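 note: channel opened by trigger with iodide after compound preincubation; score built on the fluorescence ratio of max minus min over baseline; more negative score means more quench and so TMEM16A activation or potentiation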
Target sequence (Q8BHY3 whole entry, looked up): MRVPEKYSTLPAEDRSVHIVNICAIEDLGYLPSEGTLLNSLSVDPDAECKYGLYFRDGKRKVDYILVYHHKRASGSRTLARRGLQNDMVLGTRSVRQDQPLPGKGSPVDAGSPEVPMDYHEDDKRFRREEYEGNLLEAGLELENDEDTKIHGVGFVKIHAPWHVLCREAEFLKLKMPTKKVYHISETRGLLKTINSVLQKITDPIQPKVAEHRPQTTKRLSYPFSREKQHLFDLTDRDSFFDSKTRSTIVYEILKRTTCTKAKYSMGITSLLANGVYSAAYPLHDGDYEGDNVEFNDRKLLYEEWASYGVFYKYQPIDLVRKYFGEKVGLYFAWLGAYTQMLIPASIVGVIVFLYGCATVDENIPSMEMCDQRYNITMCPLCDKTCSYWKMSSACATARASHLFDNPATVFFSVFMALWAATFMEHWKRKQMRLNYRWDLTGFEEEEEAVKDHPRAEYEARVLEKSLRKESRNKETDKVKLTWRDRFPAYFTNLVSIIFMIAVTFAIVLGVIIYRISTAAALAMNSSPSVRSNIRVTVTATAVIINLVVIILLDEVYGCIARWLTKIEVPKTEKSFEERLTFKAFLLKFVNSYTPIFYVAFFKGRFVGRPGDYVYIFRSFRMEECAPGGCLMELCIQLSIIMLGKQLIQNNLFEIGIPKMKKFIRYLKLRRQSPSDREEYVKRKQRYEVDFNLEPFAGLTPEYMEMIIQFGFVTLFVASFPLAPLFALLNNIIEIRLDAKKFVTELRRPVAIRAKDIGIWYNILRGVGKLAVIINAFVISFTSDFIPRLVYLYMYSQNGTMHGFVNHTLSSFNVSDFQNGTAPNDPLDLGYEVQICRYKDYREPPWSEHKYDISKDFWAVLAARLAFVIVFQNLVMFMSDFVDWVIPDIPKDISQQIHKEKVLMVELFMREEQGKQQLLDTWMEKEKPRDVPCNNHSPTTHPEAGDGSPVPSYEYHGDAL
ANO1 block = mouse TMEM16A channel inhibition, primary screen | HEK293 TMEM16A/YFP iodide influx fluorescence, ionomycin | normalized B-score (activity score, 25-100; higher = stronger inhibition) at 10 µM | hit rate 1.2% among 310,000 | AID 588511;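 active = ratio plate-corrected score three or more library SD toward inhibition, starting fluorescence score within five deviations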;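 note: score derived from kinetic fluorescence span divided by baseline fluorescence per well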
CHT inh = inhibitors of human choline transporter CHT | CHT-expressing cells, membrane potential dye, choline response; stronger effect = lower value | hit rate 0.86% among 310,000 | Q9GZV3 | AID 488975 | B-score at 10 µM;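 active = B-score over 3 SD under the library average, and starting fluorescence ratio not unusually high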;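 note: choline stimulus applied at its EC90 after an EC20 pre-addition; B-score computed on integrated fluorescence ratio after choline addition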
* = called active by the depositor; i = inactive; . = no result given; + = active, no number.

SMILES	CHT allo act	Kir21 inh	Rce1 inh	TMEM16A act	ANO1 block	CHT inh
c1ccc(Cn2c(CNc3nc4ccccc4n3CCN3CCCCC3)nc3ccccc32)cc1	i	-2.4	i	i	i	i
CC(=O)c1sc(Nc2nc3ccc(F)cc3s2)nc1C	i	0.78	i	i	25*	i
CC1CCCCN1CCNC(=O)c1ccc2c(=O)n(Cc3ccc(Cl)cc3)c(=S)[nH]c2c1 (stereo not drawn)	i	-1.2	i	i	i	i
CCc1ccccc1N=C1S/C(=C/c2ccccc2OCC(=O)N2CCOCC2)C(=O)N1C	i	1.2	i	i	i	i
CCC[C@H](CN[C@@H](CNC)[C@H](C)CC)NCCc1cc(C(F)(F)F)cc(C(F)(F)F)c1	i	-4.2*	i	i	i	i
CCOC(=O)C1=C(C)N=C2SCCC(=O)N2[C@@H]1c1cccs1	i	-4.3*	i	i	i	i
Cc1noc(-c2ccc(C(F)(F)F)cc2)c1NC(=O)Nc1ccc(Cl)cc1	i	-0.91	i	i	i	i
COc1ccc(NC(=S)NC(NC(=O)c2cccc3ccccc23)C(Cl)(Cl)Cl)c([N+](=O)[O-])c1 (stereo not drawn)	i	0.17	i	-7.4*	i	i
Cn1cc(Cl)c(C(=O)OCC(=O)c2ccccc2)n1	i	0.66	i	i	i	i
CCCC(=O)Nc1cc(-c2nn(C)c(=O)c3ccccc23)ccc1N1CCOCC1	i	-0.39	i	i	i	i
CSc1ccc(CN(C)C(C)C(=O)NCc2ccccc2)cc1 (stereo not drawn)	i	-9.7*	i	i	i	i
CCOc1ccc(N(Cc2ccc(OC)cc2)C(=O)c2ccco2)cc1	i	-0.78	+	i	i	i
Cc1csc(NC(=O)CCS(=O)(=O)c2ccc(Br)cc2)n1	i	-4.3*	i	i	i	i
CS(=O)(=O)c1ccc(Cl)c(NC(=O)CN2CCN(C(=O)c3cccs3)CC2)c1	.	.	.	i	.	.
Cc1ccc2c(CC(=O)OC(C)C(=O)Nc3ncc(Cl)cc3Cl)coc2c1 (stereo not drawn)	i	-4.5*	i	i	i	i
Cc1cc(N2CCCCC2)nc(N2CCOCC2)n1	i	-0.22	i	i	i	i
COc1ccccc1C(c1nnnn1CCc1ccccc1)N1CCN(c2ccccc2)CC1 (stereo not drawn)	i	0.28	i	i	i	i
COc1ccc(-c2nnc(C)c3nocc23)cc1	i	-0.93	i	i	i	i
O=C(Nc1cc(S(=O)(=O)N2CCOCC2)ccc1N1CCOCC1)c1cccs1	.	.	.	i	.	.
CC(=O)Nc1ccc(S(=O)(=O)NCC2(N3CCOCC3)CCCCC2)cc1	.	.	.	i	.	.
O=C(NC1CCCCC1)C1CCN(C(=O)c2ccc(Cl)cc2)CC1	i	0.69	i	i	i	i
O=C(Cn1cnc2sc3c(c2c1=O)CCCC3)NCC(=O)Nc1ccc(F)cc1F	i	-0.19	i	i	i	i
COc1ccc(S(=O)(=O)NCC2CCCN(C(=O)CSC)C2)cc1 (stereo not drawn)	i	0	i	i	i	i
CCSc1nc2c(c(=O)[nH]1)C(c1ccccn1)C1=C(CC(C)(C)CC1=O)N2 (stereo not drawn)	i	-0.35	+	i	i	i
CN(Cc1nc(-c2cccnc2)no1)S(=O)(=O)c1ccc2ccccc2c1	i	-4.8*	i	i	i	i
SMILES	CHT allo act	Kir21 inh	Rce1 inh	TMEM16A act	ANO1 block	CHT inh
Cc1ccc([N+](=O)[O-])c(OCCCN2CCC(Cc3ccccc3)CC2)c1	i	-9.9*	i	i	i	i
COc1cc(C(=O)N2CCN(C(=O)C3CCCO3)CC2)cc(OC)c1OC (stereo not drawn)	.	.	.	i	.	.
Oc1ccc(-c2nc3ccccn3c2NCc2ccco2)cc1	i	-0.52	+	i	i	i
CCS(=O)(=O)c1ccc(O)c(NC(=O)NC2CCCCC2)c1	i	0.26	i	i	i	i
O=C(CSc1ccccc1Cl)N1CCC(c2nc3ccccc3s2)CC1	i	1.2	i	i	100*	i
Cc1cccc(C(=O)Nc2scc(CC(C)C)c2C(=O)O)c1	i	-0.83	i	i	i	i
COc1ccc(-c2cc(C(=O)OCC(=O)NC(C)C)c3ccccc3n2)cc1	i	-4.4*	i	i	i	i
CCCNC(=S)Nc1c(C)n(C)n(-c2ccccc2)c1=O	i	0.33	i	i	i	i
c1ccc2c(c1)CCN2CCN1CCc2ccccc21	i	0.02	i	-17*	i	i
CC1(c2ccc(OC(F)F)cc2)NC(=O)N(CC(=O)Nc2ccc3c(c2)OCO3)C1=O (stereo not drawn)	i	-1.1	i	-5.9*	i	i
Cc1cc(-c2nn(-c3ccccc3F)cc2CN2CCN(c3ccncc3)CC2)c(C)s1	i	-4.5*	i	i	i	i
Fc1ccc(CN2CCC(Cc3ccccc3)CC2)cc1F	i	-1.5	i	i	i	i
O=C(Nc1cccc2ncccc12)c1cccnc1	i	1.5	+	i	i	i
COc1cc(/C=N/O)cc(Br)c1OCC(=O)NCc1ccccc1	i	-6*	i	i	i	i
Cc1cccc(CCN2C(Nc3ccccc3)=NC[C@@H]2CC(C)C)c1	i	.	.	-6.1*	i	i
COc1ccc(C(=O)NC(=S)NC(C)(C)C)cc1Br	i	-1.8	i	i	i	i
CCn1ccnc1CN(C)C(=O)c1ccc(OC2CCN(CCc3ccccc3)CC2)cc1	i	-2.4	i	i	i	i
CCc1ccc(CNC(=O)c2ccc(OC)c(OC3CCN(C(C)C)CC3)c2)nc1	i	1.9	.	i	i	-9.6*
CCCc1cc(=O)oc2cc(C)cc(OCC(=O)NCCCN3CCOCC3)c12	i	0.17	i	i	i	i
CC(=O)c1cccc(CN(C)CC2CCCN(CCc3ccccc3C)C2)c1 (stereo not drawn)	i	-6.5*	i	i	i	i
CCn1cc(C(=O)N2CCCc3ccccc32)c2cc(OC)c(OC)cc2c1=O	i	0.07	i	i	i	i
CC(C)(C)c1ccc(OCC(=O)NNC(=S)NC(=O)c2ccco2)c(Br)c1	i	1.4	i	-9*	25*	i
CSc1ccc(CN(C)C(=O)c2cccc(S(=O)(=O)NCc3ccccc3)c2)cc1	i	-0.27	i	i	100*	i
O=C(COC(=O)/C=C/c1cn(-c2ccccc2)nc1-c1ccc2c(c1)OCCO2)NC1CCS(=O)(=O)C1 (stereo not drawn)	i	-0.51	+	i	i	i
Cc1ccc(S(=O)(=O)CCC(=O)Nc2ccc(Br)cc2)cc1	i	-1.3	i	i	i	i
CCCN(c1nc(C)cc(OC)n1)S(=O)(=O)c1ccccc1	i	-8.3*	i	i	i	i

Source: PubChem BioAssay (several laboratories)
